Values joined by “and” are separate entries in the source; they are usually repeats but may differ in a detail not shown here. Equal values may be shown once. Screen size: about 9,600 compounds; about 20 (0.2%) were called active.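 The calls were made as follows: active = highest normalized replicate activity of 15 or more, or at least half the replicates reach 15 or more; inactive = neither condition met.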 This excerpt belongs to a sample that is enriched for actives. More than one record can exist for a structure, and the calls need not agree.
test: activators of Pax4 gene expression, primary screen, RT-PCR, mouse alpha TC1 cells, single point (AID 1053180); conditions: Pax4 mRNA qPCR, 6 days, at 10 µM, stronger effect = higher value, 100% = Pax4 plasmid added at qPCR;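 also: Pax4 Ct normalized to GAPDH with activation seen as lower delta delta Ct; plate controls were plate neutral control wells for no effect and Pax4 plasmid positive control for full effect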

| SMILES | activation |
| --- | --- |
| COCC(=O)N1[C@@H](C#N)[C@@H](c2ccccc2C2=CCCC2)[C@@H]1CO | 0.01% (inactive) |
| O=C(c1ccccn1)N1CC[C@@H]2[C@@H](CO)Nc3ccc(C#Cc4cccnc4)cc3[C@@H]21 | 0.001% (inactive) |
| C[C@H]1CN([C@@H](C)CO)C(=O)Cc2cc(NC(=O)C3CCCCC3)ccc2O[C@H]1CN(C)Cc1ccc(Cl)c(Cl)c1 | 0.106% (inactive) |
| COc1ccc(-c2ccc(C3[C@@H]4CN(S(=O)(=O)c5ccccc5C)C[C@H]3N4)cc2)cc1 (stereo partly drawn) | 0.369% (inactive) and 0.0145% (inactive) |
| COc1ccccc1NC(=O)N1C[C@@H]2N[C@H](C1)C2c1ccc(-c2cccc(C#N)c2)cc1 (stereo partly drawn) | 0.02% (inactive) and 0.24% (inactive) |
| CNC[C@H]1Oc2cc(C#Cc3ccccc3OC)ccc2S(=O)(=O)N([C@H](C)CO)C[C@@H]1C | 0.402% (inactive) |
| CN(C)C(=O)c1ccc(-c2ccc([C@@H]3[C@@H](CO)N4C(=O)CN(C(=O)CC5CC5)C[C@H]34)cc2)cc1 | 0.005% (inactive) |
| O=C(Nc1ccc(F)cc1)N1C[C@@H]2N[C@H](C1)C2c1ccc(/C=C/c2ccccc2)cc1 (stereo partly drawn) | 1.76% (inactive) |
| O=C(C[C@@H]1CC[C@H]2[C@@H](COC[C@@H](O)CN2C(=O)Cc2ccccc2)O1)NC1Cc2ccccc2C1 | 0.021% (inactive) |
| CN1C(=O)c2cc(NC(=O)c3cnccn3)ccc2OC[C@@H]2O[C@H](CC(=O)NCC3CCCCC3)CC[C@@H]21 | 0.05% (inactive) |
| Fc1cccc(-c2ccc(C3[C@@H]4CN(Cc5cncnc5)C[C@H]3N4)cc2)c1 (stereo partly drawn) | 0.047% (inactive) and 0.0125% (inactive) |
| Cc1cccc(-c2ccc(C3[C@@H]4CN(Cc5cccc(F)c5)C[C@H]3N4)cc2)c1 (stereo partly drawn) | 50.5% (active) and 0.557% (inactive) |
| O=C(Nc1ccc(F)cc1)N1[C@@H]2CNc3ccccc3[C@@H]2[C@@H]1CO | 0.0065% (inactive) |
| Cc1noc(C)c1S(=O)(=O)N(C)C[C@H]1Oc2ccc(NC(=O)c3ccncc3)cc2CC(=O)N([C@H](C)CO)C[C@H]1C | -0.009% (inactive) |
| COCC(=O)Nc1ccc2c(c1)OC[C@H](C)N(C)C[C@H](C)[C@H](OC)CN(C)C2=O | 0% (inactive) |
| COc1ccc(C[C@@H]2CCn3cc(nn3)COC[C@H](C)NC2=O)cc1 | 0.0005% (inactive) |
| Cc1ccccc1-c1ccc(C2[C@@H]3CN(Cc4ccc5c(c4)OCO5)C[C@H]2N3)cc1 (stereo partly drawn) | 0.039% (inactive) and 0.046% (inactive) |
| COc1cccc(CN2C[C@@H]3N[C@H](C2)C3c2ccc(-c3ccccc3C)cc2)c1 (stereo partly drawn) | 0.0245% (inactive) and 0.039% (inactive) |
| C[C@@H]1CCCCO[C@@H](CN(C)S(=O)(=O)c2ccc(F)cc2)[C@H](C)CN([C@@H](C)CO)C(=O)c2cc(N(C)C)ccc2O1 | 0.002% (inactive) |
| C[C@@H]1CCCCO[C@H](CN(C)C(=O)c2ccncc2)[C@H](C)CN([C@H](C)CO)C(=O)c2cc(NS(=O)(=O)c3cccs3)ccc2O1 | 0.001% (inactive) |
| CO[C@@H](CN(C)Cc1cc(F)ccc1F)[C@@H](C)CN(C(=O)Nc1ccc(C(F)(F)F)cc1)[C@H](C)CO | 19.2% (active) |
| C[C@H]1CNC(=O)[C@H](Cc2ccc(C(F)(F)F)cc2)CCn2nncc2COC1 | 2.47% (inactive) |

| SMILES | activation |
| --- | --- |
| CC(C)CC#Cc1ccc([C@H]2[C@@H](CO)N3CCCCN(C(=O)Nc4ccccc4)C[C@@H]23)cc1 | 0.0025% (inactive) |
| C[C@@H]1CN([C@H](C)CO)C(=O)c2ccccc2-c2ccccc2CO[C@@H]1CN(C)Cc1ccc2c(c1)OCCN2C | 0.075% (inactive) |
| O=C(C[C@@H]1CC[C@H]2[C@@H](COC[C@H](O)CN2S(=O)(=O)c2cccc(F)c2)O1)NCc1ccncn1 | 0.011% (inactive) |
| CC(C)(O)C#Cc1ccc([C@H]2[C@H]3CN(S(C)(=O)=O)CCCCN3[C@H]2CO)cc1 | 0.0005% (inactive) |
| O=C(C[C@H]1CC[C@H]2[C@@H](COC[C@H](O)CN2Cc2ccc3c(c2)OCO3)O1)N1CCCCC1 | 0.0435% (inactive) |
| C[C@@H](NC(=O)C[C@H]1CC[C@@H]2[C@@H](COc3ccc(NC(=O)C4CCOCC4)cc3C(=O)N2C)O1)c1ccccc1 | 0.0015% (inactive) |
| CCS(=O)(=O)Nc1ccc2c(c1)C(=O)N(C)C[C@H](OC)[C@@H](C)CN(C(=O)c1ccc3c(c1)OCO3)[C@@H](C)CO2 | 0% (inactive) |
| CC[C@H]1C/C=C\C[C@@H](c2ccccc2)NC(=O)CCC(=O)N1 | -0.01% (inactive) |
| C[C@H](CO)N1C[C@H](C)[C@@H](CN(C)C(=O)c2ccc3ccn(C)c3c2)OCc2cnnn2CCCC1=O | 0.0015% (inactive) |
| C[C@@H]1CNC(=O)[C@H](Cc2ccc(C(F)(F)F)cc2)CCn2nncc2COC1 | 0.259% (inactive) |
| COc1cccc(-c2ccc(C3[C@@H]4CN(Cc5ccccn5)C[C@H]3N4)cc2)c1 (stereo partly drawn) | 0.0705% (inactive) and 213% (active) |
| N#Cc1cccc(-c2ccc(C3[C@@H]4CN(C(=O)Nc5ccc(C(F)(F)F)cc5)C[C@H]3N4)cc2)c1 (stereo partly drawn) | 8.39% (active) and 0.03% (inactive) |
| O=C(O)[C@H]1[C@H](CO)[C@H]2Cn3c(ccc(-c4cccc(F)c4)c3=O)[C@H]2N1C(=O)c1ccccn1 | 0.0005% (inactive) |
| CCCN1C[C@H](C)[C@H](OC)CN(C)C(=O)c2ccc(NS(=O)(=O)c3cn(C)cn3)cc2OC[C@@H]1C | 0.0005% (inactive) |
| Cc1ccc(S(=O)(=O)N2C[C@H]3[C@@H](c4ccccc42)[C@@H](CO)N3Cc2cccnc2)cc1 | 0.002% (inactive) |
| CN(C)CC(=O)N1[C@H](CO)[C@@H](c2ccc(C#CC3CCCCC3)cc2)[C@@H]1C#N | 0.005% (inactive) |
| CN(C)C(=O)c1cccc(-c2ccc(C3[C@@H]4CN(Cc5ccccc5F)C[C@H]3N4)cc2)c1 (stereo partly drawn) | 1.26% (inactive) and 21.9% (active) |
| C(=C\c1ccc(C2[C@@H]3CN(Cc4nccs4)C[C@H]2N3)cc1)/c1ccccc1 (stereo partly drawn) | 0.714% (inactive) and 0.0635% (inactive) |
| CO[C@H](CN(C)Cc1ccc2c(c1)OCO2)[C@H](C)CN(C(=O)Nc1ccc(F)cc1)[C@H](C)CO | 0.0005% (inactive) |
| COCC#Cc1ccc([C@H]2[C@@H](CO)N3CCCCN(C(=O)NC4CCCC4)C[C@H]23)cc1 | 0.001% (inactive) |
| Cc1ccccc1S(=O)(=O)N1C[C@@H]2N[C@H](C1)C2c1ccc(-c2cccc(C#N)c2)cc1 (stereo partly drawn) | 0.966% (inactive) and 11.5% (active) |
